Screens (PubChem)
Nrf2 inh: Nrf2 qHTS screen for inhibitors; A549 ARE-Fluc reporter, luciferase luminescence, 18-24 h; Potency, µM (series often up to 46 µM), for inactives: at the highest dose activity change, negative = inhibition, usual class: inhibitors; 2.1% of 360,000 active; note: potency is the fitted concentration of half-maximal effect; % is set by controls: 0 for no effect and ±100 for the full control effect; nearly all actives have a fitted effect of over 60% in size
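A549 ARE_Fluc cells (5000/well, 5% FBS OPTI-MEM) pre-incubated 2 h, then treated with compounds 18-24 h at 37C/5% CO2 in concentration-response. CellTiter-Fluor viability read first; BugLite luciferase luminescence after 15 min at room temperature gives Nrf2 activity.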
miR-21 act: qHTS Assay for Modulators of miRNAs and/orActivators of miR-21. 340,000 tested, under 10 active. HeLa miR-21 FLuc reporter, luciferase, 48 h. Potency, µM (titrated, usually from 38.3 µM), without a hit: at the top dose activity change, positive = activation, actives largely listed as activators;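 note: % of control where 0% means no effect; miR-21 action dims this reporter so a rising signal means less miR-21 action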
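HeLa cells stably expressing CMV-driven firefly luciferase with a downstream miR-21 binding sequence, endogenously expressing miR-21, were treated with titrations (up to about 40uM final) for 48 hours at 37 degree Celsius. Luciferase luminescence was read after lysis.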
Nrf2 activator: qHTS of Nrf2 Activators; AREc32 ARE-luciferase reporter (MCF7-derived line), luminescence, 24 h; Potency, µM (doses to about 46.1 µM), inactives show at the highest dose activation, hits mostly activators; 0.31% of 410,000 active; note: potency is the fitted concentration of half-maximal effect; % of control where 0% means no effect; nearly all actives have a fitted effect of over 65% in size
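ARE-driven firefly luciferase activity in AREc32 cells measured after a 24 hr compound exposure at 37 deg C, using Steady-Glo reagent and a 30 min room-temperature hold.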
A549 viability: Nrf2 qHTS screen for inhibitors: counterscreen for cytotoxicity | A549 ARE-Fluc cells, CellTiter-Fluor viability, 18-24 h | Potency, µM (series often up to 46 µM), without a hit: top-dose activity change, negative = cytotoxicity, actives largely listed as inhibitors | 0.16% of 390,000 active | AID 504648, 2011; note: potency is the fitted concentration of half-maximal effect; % is set by controls: 0 for no effect and ±100 for the full control effect
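A549 ARE-Fluc cells in 5% FBS OPTI-MEM, 5000 cells/well, rested 2 h then exposed to compounds in concentration-response for 18-24 h at 37 °C. Viability by CellTiter-Fluor fluorescence (Ex 405/Em 525) after 30 min; luciferase luminescence (BugLite, 15 min, RT) read afterwards.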
B2AR arrestin: qHTS assay of beta-arrestin-biased ligands of beta2-adrenergic receptor; Beta-2 adrenergic receptor (Homo sapiens), P07550; beta-arrestin recruitment to beta2AR, cell-based reporter; Potency, µM (series often up to 46.1 µM), for inactives: at the highest dose activation, usual class: activators; 0.02% of 330,000 active;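 note: potency is the fitted concentration of half-maximal effect; 0% = DMSO controls and full agonism = EC100 isoproterenol or metaproterenol; nearly all actives have a fitted effect of over 65% in size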
Target sequence (P07550 whole entry, looked up): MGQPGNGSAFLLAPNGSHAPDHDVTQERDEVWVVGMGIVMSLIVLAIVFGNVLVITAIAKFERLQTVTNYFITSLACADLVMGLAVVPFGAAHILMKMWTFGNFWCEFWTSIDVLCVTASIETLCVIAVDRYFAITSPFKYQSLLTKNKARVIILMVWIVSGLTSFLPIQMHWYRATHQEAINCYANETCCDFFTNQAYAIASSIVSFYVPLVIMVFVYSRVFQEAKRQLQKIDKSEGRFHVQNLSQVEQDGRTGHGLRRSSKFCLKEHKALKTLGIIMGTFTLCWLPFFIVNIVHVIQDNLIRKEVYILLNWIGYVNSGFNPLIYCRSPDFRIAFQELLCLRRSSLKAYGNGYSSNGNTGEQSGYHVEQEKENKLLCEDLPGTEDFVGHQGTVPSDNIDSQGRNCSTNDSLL
* hit, by the source's call; ? = inconclusive; . = no result shown; [ ] = dose if it differs, or a comment. Sampled rows, rich in hits. Any-hit rate of the full collection: about 2.2%. Calls come from the whole dose curve; as a rule, active = well fitted curve in the direction sought with a large enough effect; inconclusive = small, poorly fitted or top-dose-only effect, or another doubt; inactive = no such curve, though single readings can be large; an effect the other way counts as inactive or inconclusive.

SMILES	Nrf2 inh	miR-21 act	Nrf2 activator	A549 viability	B2AR arrestin
NNC(=O)c1sccc1OCc1cccc(C(F)(F)F)c1	-9.0%	0.1%	2.4%	-1.6%	-0.2%
O=C(CSc1cn(CC(=O)N2CCCCC2)c2ccccc12)NCc1ccc(F)cc1	-5.4%	3.0%	6.5%	-0.1%	.
O=C(NCc1cccnc1)/C(=C/c1ccc(-c2ccc(Cl)cc2)o1)S(=O)(=O)c1ccccc1	20.6µM*	?	?	?	-0.3%
CCc1ccc(NC(=O)N2CC(C)Oc3ccc(C)cc32)cc1 (centres undefined)	-24.7%	-2.3%	4.8%	4.7%	.
CC1CCCCN1C(=O)Cn1c(SCC(=O)N(C)c2ccccc2)nc2ccccc21 (centres undefined)	.	-0.5%	-0.3%	-17.3%	.
CN(C)c1ccc(/C=C/c2nc3ccccc3c(=O)[nH]2)cc1	-15.4%	-10.0%	-0.1%	5.8%	-0.6%
CCn1c(CNC(=O)COc2ccc(C(C)C)cc2)nnc1SCC(=O)Nc1ccccc1F	?	4.8%	0.0%	-12.6%	-0.9%
COc1cccc(-c2nnc3sc(CN4CCCCC4)cn23)c1	.	14.0%	0.1%	-15.3%	.
CCN(Cc1ccccc1)c1ccccc1	2.9%	.	0.2%	-5.5%	.
CCCn1c2c(c(=N)c3c1CCC3)CCC2	7.31µM*	23.5%	-1.3%	-17.2%	0.0%
COC(=O)c1ccccc1NC(=O)c1ccc(-c2nc(CSc3ccc(C)cc3)c(C)o2)cc1	?	-4.6%	-0.9%	-0.3%	.
N#CC(=Cc1ccccn1)c1nc(-c2ccc(Cl)cc2)cs1	.	.	12.6µM*	.	.
O=C(c1ccccc1)c1c2c(cc3sc4ccccc4[n+]13)-c1cccc3cccc-2c13	20.6µM*	26.7%	3.2%	16.4µM*	-0.5%
COc1cc([N+](=O)[O-])ccc1NC(=O)N1CCC2(CC1)Nc1ccccc1-n1cccc12	.	2.1%	-0.4%	-5.1%	.
Cc1ccc2nc(NC(=O)c3cc(-c4ccco4)nc4ccccc34)sc2c1	23.1µM*	-9.3%	-0.1%	-10.5%	0.1%
Cc1cccc2c1-c1sc(C(=O)NCCCN3CCN(c4cccc(Cl)c4)CC3)cc1CO2	7.4%[9.27 µM]	?	-2.7%	1.9%	.
CCOC(=O)c1sc(N2C(=O)C(O)=C(C(=O)c3ccc(C)o3)C2c2cccc([N+](=O)[O-])c2)nc1C (centres undefined)	23.1µM*	-10.2%	0.9%	?	0.1%
Cc1nn(Cc2ccc(Cl)cc2Cl)c(C)c1NC(=O)c1sc2ccccc2c1Cl	-21.7%	-2.1%	-0.4%	-9.1%	-5.1%
Cc1ccc(S(=O)(=O)c2c(N)n(Cc3ccco3)c3nc4ccccc4nc23)cc1	18.4µM*	9.9%	3.3%	.	-0.1%
CCn1c(SCc2nc3ccccc3s2)nnc1-c1cccs1	?	-58.3%	14.1µM*	2.8%	0.0%
Cc1cc(Cl)ccc1OC(C)C(=O)Nc1ccc(S(=O)(=O)Nc2cnc3ccccc3n2)cc1 (centres undefined)	8.2µM*	-1.1%	-0.4%	-15.6%	-0.7%
Cc1cc2c(cc(C(=O)OC(C(=O)NCC3CCCO3)C(C)C)n2C)o1 (centres undefined)	?	-0.1%	-0.6%	-11.0%	0.1%
Cc1ccc(C(=O)N(Cc2ccc(N(C)C)cc2)Cc2ccco2)cc1	?	-2.7%	10.7%	1.0%	.
COc1cccc(NC(=O)c2ccncc2)c1	7.5%	-18.7%	0.1%	-10.1%	-0.5%
O=C(N/C=N/OCc1ccc(Cl)cc1Cl)NOCc1c(Cl)cccc1Cl	25.9µM*	-9.8%	0.3%	-18.8%	.
SMILES	Nrf2 inh	miR-21 act	Nrf2 activator	A549 viability	B2AR arrestin
O=C(CSc1nc(-c2ccccc2)c(-c2ccccc2)[nH]1)N1CCN(S(=O)(=O)c2ccccc2)CC1	16.4µM*	2.5%	2.8%	-27.4%	0.1%
COc1ccc(OC)c(NC(=O)C(C)OC(=O)c2cc3ccccc3[nH]2)c1 (centres undefined)	18.4µM*	.	5.6%	2.2%	.
CCOc1ccc(-n2c(C)cc(/C=C3/C(=N)N4C(=NC3=O)SN=C4S(C)(=O)=O)c2C)cc1	4.61µM*	-2.2%	-0.5%	?	-1.0%
Cc1cc(N2CCN(c3ccccc3)CC2)n2ncnc2n1	20.6µM*	4.5%	0.0%	-5.1%	-0.4%
O=C(Nc1cccc(F)c1)c1ccc(S(=O)(=O)NCC2CCCO2)cc1 (centres undefined)	20.6µM*	4.8%	5.5%	-4.1%	-5.5%
COC(=O)C1=C(C(=O)OC)[C@@H]2N(C)c3ccccc3[C@@]23C[C@@H](C(=O)OC)N(C(=O)c2cc(C)oc2C)C3=N1	18.4µM*	22.9%	-0.7%	-29.3%	-1.0%
O=C(CCc1ccccc1)NCc1nc2cccnc2n1Cc1ccc(F)cc1	.	2.8%	0.6%	7.9%	.
COc1ccccc1C(=O)Nc1ccc(S(=O)(=O)N2CCOCC2)cc1	.	-7.8%	3.5%	-1.4%	-0.2%
CCCC(=O)Nc1cc(-c2nc3cccnc3s2)ccc1C	105.7%	28.5%	4.7%	-1.1%	.
CCN(Cc1ccccc1)c1ccc(N=Nc2nn(C)c(C)c2[N+](=O)[O-])cc1	-24.7%	-61.4%	4.1%	16.4µM*	-2.3%
Cn1c(/C=C/c2ccccc2)nc2ccccc2c1=O	?	-28.4%	11.2µM*	0.9%	0.3%
CCN(CC)CCNC(=S)Nc1ccc2nc(N3CCN(C)CC3)cc(C)c2c1	-15.6%	-20.6%	0.5%	?	0.0%
CNC(=S)Nc1cc(OC)c(NC(=O)c2ccco2)cc1OC	27.9%	0.9%	5.3%	8.6%	0.2%
CCOc1ccc(Cc2c(Cl)nc(SC)nc2N(C)C)cc1	13µM*	23.9%	-0.1%	14.7%	0.2%
O=C(CCC(=O)N1CC2CCCN2c2ccccc21)NCc1ccc(Cl)cc1 (centres undefined)	.	2.0%	0.3%	5.0%	.
CC1CCN(C(=O)Nc2ccc3nc(-c4ccco4)c(-c4ccco4)nc3c2)CC1	?	.	.	-11.6%	.
Cc1ccc(-c2nc(NC(=O)CSc3nnc4scc(-c5ccccc5)n34)ns2)cc1	20.6µM*	-3.8%	2.8%	?	-0.2%
O=C(CC1Sc2ccccc2NC1=O)Nc1cccc(C(F)(F)F)c1 (centres undefined)	.	0.5%	0.5%	-0.5%	.
O=C(CNCc1ccccc1Cl)Nc1cc(S(=O)(=O)N2CCOCC2)ccc1Cl	16.4µM*	.	7.5%	-13.3%	0.3%
CO/N=C/c1ccc(N2CCN(C(=O)c3cccc(C(F)(F)F)c3)CC2)c([N+](=O)[O-])c1	?	15.8%	0.6%	?	-0.1%
O=C(COc1ccccc1/C=C1\SC(=S)NC1=O)Nc1ccc(F)cc1	23.1µM*	.	?	?	-0.3%
